# Data reported in PubChem BioAssay AID504834 (National Center for Advancing Translational Sciences (NCATS), 2011).
# About 22,000 (6.9%) of roughly 320,000 compounds were called active. Not shown: some 27% with an inconclusive outcome. The sample holds actives, similar compounds and a random draw of the others, so the mix is not that of the screen. Unmarked numbers belong to inactive results. The call rests on the fitted dose curve; in most records, active means well fitted inhibition curve with a large enough effect; inconclusive means small, poorly fitted or top-dose-only effect, or another doubt; inactive means no such curve, though single readings can be large or run the other way.
# Experiment: Primary qHTS for delayed death inhibitors of the malarial parasite plastid, 96 hour incubation
# Settings: P. falciparum luciferase reporter growth; series mostly up to 28.7 µM; activity change, negative = inhibition: at the top concentration
# In short: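 Compounds incubated with erythrocytes infected by luciferase-expressing P. falciparum (2% hematocrit, 0.05% parasitemia final) for 96 hours, 37 C in 5% CO2. Growth inhibition scored as decreased luciferase luminescence.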
# On the % scale 0 is the no-effect control and ±100 the full control effect; potency means the concentration at half of the fitted maximal effect.
Compound,"activity change, negative = inhibition",Potency
Cc1cccc(C(=O)NCCCN2CCCC2=O)c1,32.3%,
O=C(c1cc(-c2ccc(Cl)cc2)on1)N1CCN(c2ccccc2)CC1,66.5%,
Cc1ccc(C)c(NC(=O)c2ccc3nccnc3c2)c1,,8.28 µM (active)
Cn1cc([N+](=O)[O-])c(C(=O)Nc2ccc3c(c2)OCCO3)n1,56.1%,
CCc1ccc(OCC(=O)OC(C)C(=O)NC2CC2)cc1 (configuration not stated),0.306%,
Cc1nn(CC(=O)Nc2ccc(F)cc2)c(=O)c2ccccc12,19.5%,
O=[N+]([O-])c1ccc2c(c1)C(N1CCOCC1)/C(=C/C1(O)CCCCC1)O2 (configuration not stated),,1.65 µM (active)
O=C(Cc1ccccc1)N1CCN(C2CCCCCC2)CC1,203%,
CC1=C(C(=O)OCC2CCCCC2)C(c2ccc(F)cc2)NC(=O)N1 (configuration not stated),1.16%,
CC(C)OCCCNC(=O)CN1C(=O)/C(=C/c2ccccc2F)Oc2ccccc21,-20.8%,
Cc1cc(S(=O)(=O)N2CCOCC2)ccc1OCC(=O)Nc1cccc(C(F)(F)F)c1,41.3%,
Cc1cccc(-c2nc3ccc(C(=O)NCCN4CCN(C)CC4)cc3nc2-c2cccc(C)c2)c1,,11.7 µM (active)
O=C(CN1CCCCCC1)Nc1ccc(Br)cc1[N+](=O)[O-],69.6%,
O=[N+]([O-])c1ccc(N/N=C/c2ccccc2)cc1,73.4%,
Cc1cccc(C(=O)OC(C)CN2CCN(C)CC2)c1 (configuration not stated),46.6%,
CCc1nnc(NC(=O)CCC(=O)N2CCN(c3cc(C)ccc3C)CC2)s1,5.92%,
COc1ccc(CNC(=O)CCN2C(=O)c3ccccc3C2=O)cc1,-6.81%,
Cc1cc(C)n(S(=O)(=O)c2cccc([N+](=O)[O-])c2)n1,-17.8%,
CCc1ccc(NC(=O)N[C@H](C(=O)O)C(C)CC)cc1 (some centres not stated),51.5%,
CC(CN1CCOCC1)OC(=O)c1ccc(Cl)cc1Cl (configuration not stated),5.52%,
CC(Oc1cc2oc(=O)c3c(c2cc1Cl)CCCC3)C(=O)NCc1ccncc1 (configuration not stated),-24.1%,
Cc1cccc(C(=O)NCCCN(C)CCCNC(=O)c2cccc(C)c2)c1,64.7%,

Compound,"activity change, negative = inhibition",Potency
O=C(CSc1nc2ccccc2o1)N/N=C/c1ccccc1C(=O)O,195%,
COc1ccc(CCNC(=O)NS(=O)(=O)c2ccc(C)cc2)cc1OC,15.1%,
COC(=O)C(O)(c1ccc(NC(=O)c2ccco2)c(OC)c1)C(F)(F)F (configuration not stated),2.22% [at 5.75 µM],
CN(CC(=O)Nc1ccc(F)c(F)c1F)C(=O)C1CC(=O)N(C2CCCC2)C1 (configuration not stated),51.1%,
CNC(=O)CN1C(=O)NC(c2ccccc2)(c2ccccc2)C1=O,36.1%,
O=C(COC(=O)c1ccccc1Br)Nc1nnc(-c2ccccc2)o1,6.55%,
CCc1ccc(NC(=O)Cn2nc(C)c([N+](=O)[O-])c2C)cc1,11.4%,
Cc1c(C)c(C)c(S(=O)(=O)NCCc2ccccn2)c(C)c1C,4.22%,
O=C(Nc1ccccc1Cl)Nn1cnnc1,22.9%,
CSc1ccccc1OCc1cc(C(=O)N(C)CCc2c(C)n[nH]c2C)no1,-0.638%,
CCc1ccc(NC(=O)Cn2ncn3c(cc4ccccc43)c2=O)cc1,,1.47 µM (active)
Cc1ccsc1C(=O)OCC(=O)Nc1cccc(F)c1,133%,
O=C(NCCN1CCOCC1)Nc1cccc(Cl)c1,105%,
c1ccc(C2CCC(N3CCC(N4CCCCC4)CC3)CC2)cc1 (configuration not stated),,2.62 µM (active)
CC(CCn1cccn1)NC(=O)CCc1nnc(CCc2ccccc2)o1 (configuration not stated),22%,
Cc1ccc(N(CC(=O)NCC2CCCO2)C(=O)CNS(=O)(=O)c2ccc(Cl)cc2)cc1 (configuration not stated),-13.8%,
O=C(CN1CCCCCC1)Nc1ccc(Br)cc1Br,55.1%,
Cc1ccc(Cl)cc1N1CCN(C(=O)c2cccc3c(=O)c(C)c(-c4ccccc4)oc23)CC1,,2.08 µM (active)
O=C(NCCN1CCOCC1)c1cc(Sc2cccc(Cl)c2)nc2ccccc12,,5.22 µM (active)
CCOC(=O)C(O)(c1ccc(N=Cc2ccccc2O)c(C)c1)C(F)(F)F (configuration not stated),8.1%,
COc1ccc(C(=O)Nc2ccc(C(=O)NCC3CCCO3)cc2)c(OC)c1OC (configuration not stated),-8.54%,
O=C(/C=C/c1cccc([N+](=O)[O-])c1)OCC(=O)N1CCOCC1,9.92%,

Compound,"activity change, negative = inhibition",Potency
Cc1cccc(N2CCN(C(=O)c3cnn4c(C(F)F)cc(-c5ccccc5)nc34)CC2)c1C,-5%,
CC1CCCC(C)N1C(=O)COC(=O)COc1ccccc1C#N (configuration not stated),-0.308%,
COc1cc(NC(=O)c2ccc(-c3csc(C)n3)cc2)c(OC)cc1Cl,,4.15 µM (active)
Cc1ccc(C)c(OCCC(=O)OCC(=O)NC(=O)NCc2ccccc2)c1,23.4%,
O=C(CNC(=O)c1ccccc1Br)NCCSc1ccc(Br)cc1,9.38%,
CCCc1cc(=O)oc2cc(OCC(=O)Nc3ccc(CN4CCOCC4)cc3)c(Cl)cc12,,10.4 µM (active)
O=C(Nc1ccccc1N1CCCCC1)c1ccc2nccnc2c1,2.02%,
Cc1nc(-c2ccc(Cl)cc2)sc1C1(C)CC(c2ccccc2F)=NO1 (configuration not stated),24.9%,
COc1cccc(NC(=O)c2ccc(Cn3cc([N+](=O)[O-])cn3)o2)c1,0%,
COc1cccc(CN2CCCC(C(=O)c3ccccc3SC)C2)c1O (configuration not stated),,1.65 µM (active)
O=C(CNc1ccccc1N1CCCC1=O)Nc1cc(Cl)ccc1-n1cncn1,41.9%,
Cc1cccc(-n2ncc(Cl)c(Cl)c2=O)c1,-4.47%,
COc1ccc(CCc2nnc(CCC(=O)NCc3cnn(-c4ccccc4C)c3)o2)cc1,,9.28 µM (active)
CCOC(=O)C(O)(c1ccc(N)c(OC)c1)C(F)(F)F (configuration not stated),,2.62 µM (active)
CCOCC(=O)Nc1cc(OC)c(Cl)cc1OC,21.5%,
O=C(N/N=C/c1cccc(OC(=O)c2ccc([N+](=O)[O-])cc2)c1)c1cccnc1,10.1%,
O=C(Nc1cccc([N+](=O)[O-])c1)N1CCc2ccccc2C1,-29.3%,
COc1ccccc1OCC(=O)OCc1cc(-c2ccco2)on1,30.4%,
CCCCC(c1nnnn1CS(=O)(=O)c1ccc(C)cc1)N1CCC(C(N)=O)CC1 (configuration not stated),-0.154%,
CC(C)OCCCNc1ncnc2c1[nH]c1ccc(F)cc12,,0.185 µM (active)
COc1cccc(NC(=O)c2nn(C34CC5CC(CC(C5)C3)C4)cc2[N+](=O)[O-])c1,,8.28 µM (active)
Cn1c(SCC(=O)N2CCCC2)nnc1-c1ccc2c(c1)OCO2,-17.5%,

Compound,"activity change, negative = inhibition",Potency
O=C1CCCN1CCCNc1ncnc2c1[nH]c1ccccc12,13.3%,
Cc1nnc(NC(=O)c2ccc3nccnc3c2)s1,63.9%,
Cc1ccc(OCc2cc(C(=O)N(C)CCc3ccccc3)no2)cc1C,,13.1 µM (active)
O=C(CN1CCCCC1)Nc1ccc(Br)cc1C(=O)c1ccccc1Cl,,1.85 µM (active)
CCOC(=O)CN1CCC(c2ccccc2)CC1,-21.3%,
O=C(COc1ccccc1Cl)N1CCCCCCC1,-12.9%,
Cn1c2c(c(=O)n(C)c1=O)C(c1cccc(F)c1)C(C#N)=C(N)O2 (configuration not stated),21.7%,
O=C(CC1C(=O)NCCN1CC(c1ccccc1)c1ccccc1)NCC1CCOCC1 (configuration not stated),63.7%,
CCC(CC)COC(=O)C1=C(C)NC(=O)NC1c1ccc([N+](=O)[O-])cc1 (configuration not stated),,4.65 µM (active)
O=C(N/N=C/c1c[nH]c2ccccc12)c1ccccc1O,,11.7 µM (active)
Cc1ccc(C(=O)OC(C)CN2CCOCC2)cc1 (configuration not stated),,5.86 µM (active)
O=C(NC1CCCCC1)c1cc([N+](=O)[O-])ccc1N1CCOCC1,55.6%,
Cc1ccc(-c2cn(S(=O)(=O)c3cccc([N+](=O)[O-])c3)nc2N)cc1,,6.57 µM (active)
C/C(=N\NC(=O)c1cccc([N+](=O)[O-])c1)c1cccnc1,-24.8%,
Cc1ccc(NS(=O)(=O)c2cc3c(cc2C)NC(=O)CO3)cc1,18.2%,
O=C(N/N=C/c1c[nH]c2ccccc12)c1cc2ccccc2o1,-4.84%,
COc1cc(C(=O)NCc2nnc(SCC(=O)c3ccc(Cl)cc3)o2)cc(OC)c1OC,8.44%,
CCC1(c2ccccc2)C(=O)NC(=O)N(C)C1=O (configuration not stated),,15.1 µM (active)
COc1ccc(/C(C)=N/N2CCOCC2)c(O)c1,131%,
Cc1ccc(C)c(N2CCN(S(=O)(=O)c3c(C)[nH]c(C)c3C(=O)N3CCCC3)CC2)c1,-2.64%,
CCOC(=O)CCNC(=O)N1CCCC(C(=O)c2ccccc2SC)C1 (configuration not stated),-6.64%,
Cc1c(C=O)n(C)n(-c2ccccc2)c1=O,30.2%,

Compound,"activity change, negative = inhibition",Potency
O=[N+]([O-])c1cccc(S(=O)(=O)N2CCCCCC2)c1,10.5%,
COc1ccc(C(=O)N2CCCC(C(=O)c3ccccc3OC)C2)cc1OC (configuration not stated),-26.1%,
CN1C/C(=C/c2cccs2)C(=O)/C(=C\c2cccs2)C1,-17.4%,
O=C(COC(=O)C1(c2ccc(F)cc2)CCCC1)N1CCNC1=O,-16.4%,
CCOc1ccc(C(=O)Nc2ccc(CN3CCOCC3)cc2)cc1Cl,232%,
CSC(=S)N/N=C/c1c[nH]c2ccccc12,18.9%,
COc1ccc(NC(=O)CNC(=O)Cc2ccccc2)cc1OC,33.4%,
CCOC(=O)C1=C(C)NC(=O)NC1c1ccccc1 (configuration not stated),-18.4%,
CC(=O)Oc1cc2c(C(=O)NCCN3CCOCC3)c(C)oc2c2ccccc12,15.9%,
COc1cccc(CC(=O)Nc2ccc(-c3csc(C)n3)cc2)c1,-16.2%,
C[C@]12CC[C@@H]3c4ccc(O)cc4C[C@@H](CCCCCCCCCS(=O)CCCC(F)(F)C(F)(F)F)C3[C@@H]1CC[C@@H]2O (some centres not stated),,6.01 µM (active)
CN(Cc1cccnc1)C(=O)c1cc(COc2ccc3ncccc3c2)on1,-0.897%,
CC(=O)Nc1ccc(S(=O)(=O)Oc2ccc(Br)cc2C(=S)N2CCOCC2)cc1,73.5%,
COCCCN1C(=O)c2ccc(C(=O)OCC(=O)NCc3ccccc3OC)cc2C1=O,2.31%,
Cc1cc(Cl)nc(NC(=O)Nc2cccc(Cl)c2)n1,26.6%,
CN(C)C(CNC(=O)c1ccc(OCc2cn3ccccc3n2)cc1)c1ccco1 (configuration not stated),19.2%,
CCc1cc(=O)oc2c(C)c(OCC(=O)NCCN3CCOCC3)ccc12,12%,
COc1ccc(C(=O)NCC2CCCCC2)cc1S(=O)(=O)N1CCCC1,-107%,
CCC(CC)c1nnc(NC(=O)C2CCN(C(=O)c3ccco3)CC2)s1,12.9%,
